Assays:
Experiment in all cases: PBM binding z-score (relative to random genomic background probes); higher = stronger binding; sequences stand for … in GC…GCGATTGACAGCGTAGAATGAAGG
[1] = tested on: PPARg:RXRa DBDmut IVT, anti-RXR (DBD mutation: RXRa K156A/R161A, NR concentration 270 nM, RXRa partner concentration 90 nM)
Procedure, shortened: (§1)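 Custom Agilent 4×180K protein-binding microarrays carried double-stranded probes. Their 34-nt variable regions held direct-repeat seeds, single-nucleotide variants, half-site ablations and random human genomic background sequences. Arrays were incubated 1 h with ligand-free nuclear receptor dimers in PBS pH 7.4, 2% milk, 0.02% Triton X-100, 1 mM DTT, 0.2 mg/mL BSA and 0.4 mg/ml salmon testes DNA. Antibodies against each partner (one per run) detected binding, and scanned fluorescence was regression-normalized. Binding z-scores use random background probes as reference.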

[2] = tested on: PPARg:RXRa IVT, anti-PPARg (NR concentration 270 nM, RXRa partner concentration 90 nM)
Procedure, shortened: as §1

[3] = tested on: PPARg DBDmut:RXRa IVT, anti-PPARg (DBD mutation: PPARg1 K132A/R137A, NR concentration 270 nM, RXRa partner concentration 90 nM)
Procedure, shortened: as §1

[4] = tested on: PPARg DBDmut IVT, anti-PPARg (DBD mutation: PPARg1 K132A/R137A, NR concentration 270 nM)
Procedure, shortened: as §1

[5] = tested on: PPARg homodimer (NR concentration 180 nM)
Procedure, shortened: as §1

[6] = tested on: PXR:RXRa (NR concentration 270 nM, RXRa partner concentration 90 nM)
Procedure, shortened: as §1

[7] = tested on: PXR homodimer (NR concentration 270 nM)
Procedure, shortened: as §1

[8] = tested on: RARa:RXR (NR concentration 270 nM, RXRa partner concentration 90 nM)
Procedure, shortened: as §1

[9] = tested on: RARa homodimer (NR concentration 270 nM)
Procedure, shortened: as §1

[10] = tested on: RARb:RXRa (NR concentration 270 nM, RXRa partner concentration 90 nM)
Procedure, shortened: as §1

Sequence	PBM binding z-score [1]	PBM binding z-score [2]	PBM binding z-score [3]	PBM binding z-score [4]	PBM binding z-score [5]	PBM binding z-score [6]	PBM binding z-score [7]	PBM binding z-score [8]	PBM binding z-score [9]	PBM binding z-score [10]
TCTTGTAAATCAATAGAGGTTAAGAAAGTGCGCT	2.07	0.72	0.946	0.876	0.652	2.65	0.467	1.72	0.812	1.13
ATCGAAAGGTAGAGGTGAGTATAGAGAAAGGGAA	-0.16	0.688	0.622	0.766	0.946	0.265	0.595	0.402	0.765	1.28
ACTCGGAGGACAAAGGGCAGAGCTACGCCAGTGA	0.11	0.678	-1.42	-1.85	0.364	-0.273	-0.407	0.077	-0.16	2.17
CCAGACAGGTGAGAAGGTGACTCAGCCTCGATTA	1.19	0.996	0.0696	-0.454	0.821	-0.175	0.603	0.235	0.708	1.02
TCGAGTAGGTTATCAATGGGGCATTCAGCTTTCT	3.08	1.84	-0.103	-0.254	-0.00524	0.223	-0.333	0.202	-0.0483	0.739
CGAACTAGGTCAAGGACAGGGAATCTCCGCACGC	8.32	7.95	1.81	0.477	3.11	1.05	0.302	2.12	0.471	4
CCTAGTTGGTCAAGGTCACCCACGCTATAGGTAC	1.97	3.64	0.717	1.37	4.86	4.16	2.4	4.82	3.27	4.16
CCTACTGGGCCAAAAAGGTCATTGTTGCCGATAA	3.95	3.99	-0.0573	-1.07	2.39	4.29	1.92	4.33	0.787	3.56
CGTCCAAGGTCGTAGGAGGTCAGTGAAGACAGAT	0.632	1.67	-0.489	-0.725	2.21	5.77	1.8	4.37	0.332	3.82
TCAGACAGGTGAAGGTACCTCAGGTACGCAGTCG	1.89	0.885	0.0512	-0.186	0.265	0.248	-0.155	0.888	-0.298	0.914
ATCTCTAGGTAAAGATAGTTCAGGGAATGCAAAT	2.05	1.37	1.02	0.575	0.895	0.937	0.399	0.601	1.17	0.787
AGTACAGGGTCATCGTAGGCCAGAGTACGCACAG	1.41	3.74	2.14	0.916	3.28	4.88	0.894	5.21	0.349	4.46
CAAACTAGGTCACCTGAAGGTCAAAGTCCGCATG	8.35	8.25	1.4	0.822	7.4	5.61	2.75	7.1	2.19	5.14
ACTAGCAGGCCAAGGGTCACTCTAGATTAGTCCG	0.951	3.59	-0.404	-0.203	2.32	2.94	-0.367	4.14	-0.113	3.1
TATCCAGGGTCAAAGGCCAGAGTACGAATGTCGA	2.23	4.91	0.174	1.96	2.06	4.77	0.563	6.33	1.05	4.55
ACTAGCAGGCCAAGGGTCAGTCAAGATTAGTCCG	0.997	2.79	-0.401	-0.926	1.54	1.69	-0.439	2.56	-0.0893	2.85
CCTCCGAGGACAGAAGGTCAGAGCTGTCCGCTTT	-0.16	0.312	-1.35	-1.76	2.39	1.76	0.0922	2.49	1.09	3.23
TCTCGGTGGACACGAAAGGTCAGAGCTCGACATC	1.22	1.82	-0.273	-0.543	3.39	3.87	0.441	4.59	-0.0957	3.86
AGAATGAGGTGATTAAGATCAGGGAATTGCGGTC	2.96	2.25	0.816	-0.56	-0.484	-0.0501	-0.416	0.0955	-0.457	0.268
ACTCGGAAGACAAAGGTCAGAGCTACGCCAGTGA	0.385	1.77	0.488	-0.549	2.44	3.25	0.247	3.84	0.864	4.07
GCTAGTTGGTGAGTAAAAGGTCACACACCGGTCG	0.239	2.74	0.00849	0.663	3.73	4.81	0.986	5.64	0.736	4.05
AATACAGGGTCACTAGGCCGGAGTAGGTACGAAT	3.1	5.05	0.885	0.938	1.34	2.98	0.306	3.81	-0.208	3.97
TCTCGGAGGACAGGAAAGGTCAGAGCTCGACATC	1.51	0.852	-0.54	-0.498	2.25	3.36	0.759	3.62	0.692	3.9
CGAACGAGGGCATGAGCTGATAGCAAATGCCGAT	2.42	1.97	0.174	-0.689	-0.392	0.327	-0.221	0.529	-0.331	1.87
CCTCGCAGGCCAATCTGGGTCACTCAAGGCTTGA	3.89	4.74	-0.647	-1.36	0.567	1.21	-0.402	1.75	-0.288	1.67

From the supplement of paper PMC6555819
